5 molecules from PubChem BioAssay can be followed below.

Where “and” joins values, the source holds several entries; their conditions need not be identical. Equal values may be shown once. Calls of active or inactive are those of the source.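 How the source made its calls, unless noted: active means inhibition at or above 50% relative to wild type and mutant plate controls; inactive means inhibition below 50%.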

Test [1] in a line: inhibitors of TNFa-induced NFkB p65 translocation, primary screen, imaging, HUVEC, MLSMR starter and 10KST1 sets (AID 438;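 active means inhibition above 20% together with a positive visual image hit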;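 further: compound added about 3h40 before a 20 min TNFalpha stimulation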;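 on inhibition: signal is the nuclear over cytoplasmic p65 intensity ratio per well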). Conditions: HUVEC TNFa-induced p65 nuclear translocation; cell count: measured here: nuclei count (cytotoxicity indicator), at 2.08 µM; inhibition: at 2 µM, stronger effect = higher value, 0% TNFa-plus-vehicle, 100% no-TNFa wells.
Test [2] is described as follows: reduction of polyQ htt aggregates in cells – imaging, exon1htt(103Q)mCFP cells, high-content imaging, primary screen (AID 483;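 active means visual image review flags a hit and inhibition of aggregation exceeds 20%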;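 further: compound exposure lasted 3 days before fixation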;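 on nuclei count: percent of the per-plate median nuclei count of sample wells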). The conditions noted are these: exon1htt(103Q)mCFP cell line, aggregate imaging, at 2 µM; inhibition of aggregation: stronger effect = higher value; nuclei count: measured here: cell count, toxicity.
The nature of test [3]: endothelial E-selectin expression blockers – imaging, HUVEC, immunofluorescence, MLSMR starter and 10KST1 sets, primary screen (AID 487;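 active means visually confirmed hit in the image check and inhibition above 20%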;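 on inhibition: signal is fraction of cell area covered by stained E-selectin grains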;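 on nuclei count: 100% = median nuclei count of all wells on the same plate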). Conditions: HUVEC TNFalpha-induced E-selectin immunofluorescence imaging, at 2 µM; inhibition: stronger effect = higher value; nuclei count: measured here: cell number, toxicity.
Test [4] can be described thus: Primary imaging screen for DUSP6 inhibitors that restore phospho-Erk in transfected HeLa cells, chemical complementation (AID 609;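 active means compounds giving at least 50% inhibition in the cell-based MKP-3 phosphatase rescue imaging test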;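 on inhibition: phospho-Erk level distribution per well compared with pooled transfected vehicle control wells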). Conditions: HeLa MKP-3 transfected, phospho-Erk imaging KS statistic, at 10 µM, cells stimulated with TPA for 15 min.
Test [5] addresses Dual specificity protein phosphatase 6 (Homo sapiens) (UniProt Q16828). Described as above. Conditions: HeLa MKP-3 transfected, phospho-Erk imaging KS statistic; at 10 µM; stronger effect = higher value; cells stimulated with TPA for 15 min.
In test [6] the target is Voltage-gated potassium channel subunit beta-2 (Rattus norvegicus) (UniProt P62483). The test can be described thus: inhibitors of rat Kvbeta2 reductase activity – biochemical, NADPH fluorescence, primary screen (AID 622;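 active means fluorescence slope higher than the sample average by over 3 SD, cut at about -0.22 in these data, passing the limit was not always enough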;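 further: slope of raw intensity against log time taken from 70 to 1610 s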). Conditions: recombinant KvBeta, 4-cyanobenzaldehyde reduction, at 10 µM, stronger effect = higher value.
Test [7] has the same target. The test can be described thus: enhancers of rat Kvbeta2 NADPH turnover – biochemical, NADPH fluorescence, primary screen (AID 623;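 active means NADPH fluorescence slope more negative than the mean of all samples by about 3 SD, 99.7% confidence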;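 further: fluorescence intensity change per second fitted from 20 to 320 s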). Conditions: Recombinant KvBeta, NADPH fluorescence decrease slope, 10 min; at 10 µM; stronger effect = lower value.
Test [8] addresses Alpha-2C adrenergic receptor (Homo sapiens) (UniProt P18825). In words: compounds altering alpha2C-coupled GIRK flux – cell-based, HEK293 alpha2C/GIRK1/2, thallium flux, primary screen (AID 624;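 active means fluorescence slope after compound addition differing from the mean of all screened samples at 99.7% confidence, in either direction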;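 further: slope of fluorescence ratio to pre-addition baseline per second over 15 to 24 s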). The conditions noted are these: thallium flux BTC fluorescence, at 10 µM, actives lie on both sides.
Test [9] in a line: inhibitors of larval lipid processing in zebrafish, primary screen, whole organism, PED6 fluorescence, gall bladder and intestine (AID 686;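 active means a full or partial loss of lipid-probe fluorescence in the fish gall bladder, intestine or both, judged by eye; inactive means no fluorescence loss, or compound toxic to the fish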;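 further: larvae 5 to 7 days old with five fish per well; signal comes from phospholipase A2 cleavage of quenched PED6 carried via bile; overnight exposure to compound and PED6 before scoring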). Conditions: Zebrafish larvae PED6 lipid processing, fluorescence scoring; screened at 20 µM (by protocol).
The nature of test [10]: loss of swimming-algae plug formation – whole organism, Chlamydomonas reinhardtii, WT vs cilia-less mutant, absorbance, 96-well, primary screen (AID 463189).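 Further: 0% = wild type cc124 cells in DMSO and 100% = ciliumless bld1 mutant cells.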 The conditions noted are these: Chlamydomonas reinhardtii gravitaxis, OD600 absorbance, 2 days; at 10 µM; stronger effect = higher value.
Test [11] in a line: blockers of RIG-like receptor reporter activation – cell-based, Sendai virus stimulus, luciferase, 10K MLSCN set, TLR/RLR signaling modifier project, primary screen (AID 602276;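 active means inhibition at or above 50% at 10 µM; inactive means inhibition below 50%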;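 further: firefly luciferase from ISG56 promoter only with Renilla not read in this screen; 0% = Sendai virus plus DMSO and 100% = medium plus DMSO without virus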). The conditions noted are these: HEK293 RL24 IRF3 luciferase reporter, at 10 µM, stronger effect = higher value.
A short description of test [12]: TLR3 IRF3 reporter activation blockers – cell-based, poly I:C stimulus, luciferase, 10K MLSCN set, primary screen (AID 602277;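 active means inhibition of the reporter signal at or above 50%; inactive means inhibition below 50%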). The conditions noted are these: HEK293-TLR3 RL24 IRF3 luciferase reporter, at 10 µM, stronger effect = higher value.
Setting [13] is: measured here: cell density z-score.
Where [14] appears, read: measured here: nuclear c-Myc green intensity z-score.
[15] abbreviates: measured here: nuclear pErk red intensity z-score, stronger effect = higher value.

Alpha-2C adrenergic receptor (Homo sapiens), sequence (P18825 whole entry, looked up): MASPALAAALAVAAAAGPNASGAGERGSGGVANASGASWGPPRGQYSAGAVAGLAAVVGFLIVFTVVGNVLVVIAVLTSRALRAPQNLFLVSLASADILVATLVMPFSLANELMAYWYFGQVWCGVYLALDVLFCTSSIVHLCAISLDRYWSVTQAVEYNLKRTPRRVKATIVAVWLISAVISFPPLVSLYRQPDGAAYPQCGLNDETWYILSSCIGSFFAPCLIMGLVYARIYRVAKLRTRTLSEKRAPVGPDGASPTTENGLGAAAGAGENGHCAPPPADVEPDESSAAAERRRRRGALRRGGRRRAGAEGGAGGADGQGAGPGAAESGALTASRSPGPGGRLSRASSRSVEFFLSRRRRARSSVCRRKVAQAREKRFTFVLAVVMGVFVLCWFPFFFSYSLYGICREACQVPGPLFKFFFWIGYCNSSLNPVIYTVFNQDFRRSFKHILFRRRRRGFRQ
Voltage-gated potassium channel subunit beta-2 (Rattus norvegicus), sequence (P62483 whole entry, looked up): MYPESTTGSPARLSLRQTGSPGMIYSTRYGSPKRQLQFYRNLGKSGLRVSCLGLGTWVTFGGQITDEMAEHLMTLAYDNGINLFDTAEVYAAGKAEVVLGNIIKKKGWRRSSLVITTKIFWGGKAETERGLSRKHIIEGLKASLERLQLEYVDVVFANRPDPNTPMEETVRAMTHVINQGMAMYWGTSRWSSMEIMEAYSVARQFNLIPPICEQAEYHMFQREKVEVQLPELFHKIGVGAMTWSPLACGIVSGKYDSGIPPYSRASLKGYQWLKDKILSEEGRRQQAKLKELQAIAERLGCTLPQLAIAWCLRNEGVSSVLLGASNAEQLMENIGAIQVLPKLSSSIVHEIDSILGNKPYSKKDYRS
Dual specificity protein phosphatase 6 (Homo sapiens), sequence (Q16828 whole entry, looked up): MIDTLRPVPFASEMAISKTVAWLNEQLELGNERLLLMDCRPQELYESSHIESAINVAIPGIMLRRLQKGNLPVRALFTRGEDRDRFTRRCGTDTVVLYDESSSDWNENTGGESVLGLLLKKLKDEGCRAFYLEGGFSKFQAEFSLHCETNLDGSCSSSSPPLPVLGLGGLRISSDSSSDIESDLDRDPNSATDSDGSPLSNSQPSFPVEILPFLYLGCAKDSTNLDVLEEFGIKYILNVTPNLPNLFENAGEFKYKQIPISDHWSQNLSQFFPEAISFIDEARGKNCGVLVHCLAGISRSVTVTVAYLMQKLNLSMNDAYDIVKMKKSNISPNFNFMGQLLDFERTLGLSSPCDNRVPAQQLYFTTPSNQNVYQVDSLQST

With `CC(=O)OCC(=O)[C@H]1CC[C@H]2[C@@H]3CCC4=CC(=O)CC[C@]4(C)[C@H]3CC[C@]12C`, in [1], the cell count was determined as 599. Besides, the inhibition – broadly, the relative decrease from the control value, in per cent – in [1] was -7.8% (inactive); in test [3], -142% (inactive); in [5], 11.3% (inactive); in [10], 6.25% (inactive); in test [11], -2.65% (inactive); in test [12], 25.6% (inactive). The inhibition of aggregation in test [2] is -27.4% (inactive). For the same molecule, the nuclei count in [2] is 83.1%; in [3] it was 132%. In addition, the z-score in test [4] (setting [13]) was -1.17; in test [4] (setting [14]), 0.0337; in test [4] (setting [15]) it was 1.04. For the same molecule, in test [6], the fluorescence slope is -0.472 (inactive). Also, the NADPH fluorescence slope in test [7] is -1.7e-05 (inactive). For the same molecule, the slope in [8] was 0.00411 (inactive). In test [9], the molecule was classed as inactive.

Take `COc1cccc(OC)c1OCCN1CCN(C(=O)c2ccco2)CC1`: the cell count in test [1] turned out to be 361. Besides, the inhibition in test [1] is -3.1% (inactive); in test [3], -24.8% (inactive); in test [5], 13.2% (inactive); in test [10], -8.27% (inactive); in [11], 11.8% (inactive); in test [12] it was 17.9% (inactive). Further, the inhibition of aggregation in test [2] was 10.7% (inactive). Also, the figures for the nuclei count in [2] and in [3] were 104% and 102%, respectively. Further, the z-score is 0.154 in test [4] (setting [13]), 0.0392 in test [4] (setting [14]) and -1.87 in test [4] (setting [15]). The fluorescence slope in test [6] was -0.538 (inactive). Besides, the NADPH fluorescence slope in [7] is -6.4e-05 (inactive). In addition, the slope in test [8] is 0.00433 (inactive). The result in test [9] was inactive.

On to `CC(=O)OCC(=O)[C@@]12OC3(CCCC3)O[C@@H]1C[C@H]1[C@@H]3CCC4=CC(=O)C=C[C@]4(C)[C@@]3(F)[C@@H](O)C[C@@]12C`, for which, in test [1], the cell count is 609. The inhibition in test [1] is -5.2% (inactive); in test [3] it was -15.3% (inactive); in [5], 5.42% (inactive); in [10], 22.1% (inactive); in test [11], 8.27% (inactive); in [12] it was 39.3% (inactive). Also, the inhibition of aggregation in test [2] is -15.8% (inactive). In addition, the nuclei count turned out to be 51.6% in test [2] and 118% in test [3]. The z-score in [4] (setting [13]) was 0.724; in test [4] (setting [14]), 0.328; in test [4] (setting [15]), 0.81. Also, the fluorescence slope in [6] is -0.54 (inactive). Moreover, the NADPH fluorescence slope in [7] is -2.6e-05 (inactive). Also, the slope in test [8] was 0.0055 (inactive). Moreover, the call in test [9] was inactive.

For the molecule `O=C(C1CCCCC1)N1CC(=O)N2CCc3ccccc3C2C1` (stereo not given), the cell count in test [1] was 552 and 561. Also, the inhibition in test [1] was -7.7% (inactive) and -4.1% (inactive); in test [3], -103% (inactive) and -50.4% (inactive); in test [5], 1.48% (inactive) and 1.9e-07% (inactive); in [10], 6.15% (inactive) and -13.5% (inactive) and -10.9% (inactive); in test [11], 8.76% (inactive); in test [12] it was 17.3% (inactive). For the same molecule, in test [2], the inhibition of aggregation is 16.2% (inactive). In addition, the nuclei count in test [2] was 109%; in test [3], 115% and 103%. Further, the z-score in test [4] (setting [13]) is -1.12 and -0.574; in test [4] (setting [14]), 0.266 and 0.927; in test [4] (setting [15]), -0.413 and -1.5. Further, in [6], the fluorescence slope is -0.447 (inactive) and -0.51 (inactive). For the same molecule, the NADPH fluorescence slope in [7] is 2.3e-05 (inactive) and -4.3e-06 (inactive). In addition, the slope in test [8] is 0.00517 (inactive) and 0.00493 (inactive). For the same molecule, the call in [9] was inactive.

On to `C[C@]12CC[C@@H]3c4ccc(O)cc4CC[C@H]3[C@@H]1CC[C@@H]2OC(=O)CCC(=O)O`, for which the cell count in test [1] turned out to be 543. The inhibition was 4.6% (inactive) in [1]; -5.8% (inactive) in test [3]; 5.79% (inactive) in test [5]; -7.26% (inactive) in [10]; 15.4% (inactive) in test [11]; 24% (inactive) in test [12]. In addition, the inhibition of aggregation in test [2] is -1.9% (inactive). The nuclei count came out at 91.7% in [2] and 111% in [3]. For the same molecule, the z-score is -0.479 in [4] (setting [13]), -0.845 in [4] (setting [14]) and 2.04 in test [4] (setting [15]). For the same molecule, in [6], the fluorescence slope is -0.519 (inactive). Further, the NADPH fluorescence slope in test [7] was -3.4e-05 (inactive). The slope in test [8] was 0.0043 (inactive). In test [9], the result was inactive.
